# Records with an inconclusive call do not appear. Calls of active or inactive are those of the source. Calls come from the whole dose curve; as a rule, active = well fitted cell-killing curve with a large enough effect in the repeat runs; inconclusive = weak or mixed curves, or effect the other way; inactive = flat fitted curve, though single readings scatter.
# Experiment: qHTS assay to identify small molecule antagonists of the androgen receptor (AR) signaling pathway using the MDA cell line in the presence of 0.5 nM R1881 - cell viability counter screen (AID 1259242); note: nearly all actives have a fitted effect of over 45% in size
# Settings: MDA-kb2 viability, CellTiter-Fluor protease fluorescence, 16 h; series mostly up to 92.4 µM
# From the text: U.S. Tox21 Program National Center for Advancing Translational Sciences [NCATS] NIH Chemical Genomics Center [NCGC] U.S. Environmental Protection Agency [EPA] National Institutes of Environmental Health Sciences [NIEHS] National Toxicology Program [NTP] U.S. Food and Drug Administration [FDA] Tox21 Assay Overview: Androgen receptor (AR) is an important member of the nuclear receptor family. Its signaling plays a critical role in AR-dependent prostate cancer and other androgen related diseases. Considerable attention has been given in the past decades to develop methods to study and screen for the environmental chemicals that have the potential to interfere with metabolic homeostasis, reproduction, developmental and behavioral functions. Therefore AR binding assay for screening androgen antagonists can be used to identify potential endocrine disruptors. MDA-kb2 cells (from ATCC, deposited by Wilson et al.) were used to screen for AR inhibitors against Tox21 compound libraries. These cells are human breast carcinoma cells that were stably transfected with a luciferase reporter gene under control of the MMTV promoter that contains response elements for both androgen receptor (AR) and glucocorticoid receptor (GR). The current screening for identification of AR inhibitors against Tox21 libraries used lower concentration of (0.5 nM) R1881 as a stimulator. The cytotoxicity of the Tox21 compound libraries against MDA-kb2 cell line was tested by measuring live-cell protease activity using CellTiter-Fluor assay in the same wells.
# Tox21 Assay Protocol Summary: MDA-kb2 cells (cells cultured without CO2) were dispensed at 3,000 cells/well in 4 uL of culture medium into white wall/solid-bottom 1536-well plates (Corning Life Sciences, Corning, NY) using a Multidrop Combi (ThermoFisher Scientific, Waltham, MA) dispenser. After the assay plates were incubated at a 37C and 0% CO2 for 5 hr, 23 nL of compounds dissolved in DMSO, positive controls or DMSO only was transferred to the assay plate by a Pintool station (Kalypsys, San Diego, CA). The transfer of compounds was followed by the addition of 1 uL of 0.5 nM (final concentration) agonist (R1881)/culture medium using a Flying Reagent Dispenser (FRD, Aurora Discovery, San Diego, CA). The plates were incubated at 37C and 0% CO2 for 16 hr. For cytotoxicity assay, 1 uL of CellTiter-Fluor reagent (Promega Corporation, Madison, WI) was added to each well using the FRD and after 30 min incubation at 37C and 0% CO2, The fluorescence intensity was measured using ViewLux plate reader (PerkinElmer, Shelton, CT).
# % is set by controls: 0 for no effect and ±100 for the full control effect.
SMILES,outcome,"viability change, negative = cytotoxic"
CCCC(=O)CC,inactive,
C[C@@H]1CC[C@@]2(OC1)O[C@H]1C[C@H]3[C@@H]4CC[C@H]5C[C@@H](O)CC[C@]5(C)[C@H]4CC(=O)[C@]3(C)[C@H]1[C@@H]2C,,4.91% [at 8.39 µM] (inactive)
CN(C)c1cc(NC(=O)CNC(C)(C)C)c(O)c2c1C[C@H]1C[C@H]3[C@H](N(C)C)C(=O)C(C(N)=O)=C(O)[C@@]3(O)C(=O)C1=C2O,inactive,
CCCCCCC(=O)c1ccccc1,inactive,
CCCCCCCCCCCCCCBr,inactive,
CCCCOCCCC,inactive,
COc1ccccc1N1CCN(CC(O)COc2cc(OC)c(OC)c(OC)c2)CC1 (stereo not given),inactive,
COC(=O)c1ccccc1Cl,inactive,
CCCCN(CCCC)CCCCCCN(CCCC)CCCC,inactive,
O=C(O)COc1ccc2ccccc2c1,inactive,
COc1cc(S(N)(=O)=O)cc(C(=O)O)c1OC,inactive,
COc1cc(NS(=O)(=O)c2ccc(N)cc2)ncn1,inactive,
C=CCn1cc[n+](C)c1,inactive,
C=CC(=O)OCC[N+](C)(C)C,inactive,
NNC(=O)OCc1ccccc1,inactive,
CCC(C)(C)C,inactive,
CC(=O)c1ccc2ccc3ccccc3c2c1,inactive,
CN(C)c1ccncc1,inactive,
O=Cc1ccccc1S(=O)(=O)O,inactive,
Cc1ccc(Br)cc1,inactive,

SMILES,outcome,"viability change, negative = cytotoxic"
C=CCCCCCCCCOC(C)=O,inactive,
CCC(C)c1nccnc1OC (stereo not given),inactive,
C=CC(C)(CCC=C(C)C)OC(=O)C(C)C (stereo not given),inactive,
O=C(CCBr)N1CCN(C(=O)CCBr)CC1,inactive,
CCCC(=O)OC,inactive,
CCCCCCCCCCCCCCCC(=O)OC,,3.68% [at 19 µM] (inactive)
Cc1ccccc1C#N,inactive,
O=C1CCCc2c(O)cccc21,inactive,
CCCCN1C(=O)c2ccccc2C1=O,inactive,
NNC(=O)CCCCC(=O)NN,inactive,
CC/C=C\CCCCCCCCCCOC(C)=O,inactive,
C/C=C(\C)C=O,inactive,
CCC(=O)OCCOc1ccccc1,inactive,
CCc1ccc(CC)cc1,inactive,
Cc1cc(O)c(Cl)cc1C,inactive,
CC(C)OCCO,inactive,
CNCCc1ccccn1,inactive,
CC1(C)S[C@@H]2[C@H](NC(=O)Cc3ccccc3)C(=O)N2[C@H]1C(=O)O (tested in a mixture with another compound),inactive,
C=CCOC(=O)CCCCCCCC,inactive,
O=C1CC2(CCCC2)CC(=O)N1CCNCC1COc2ccccc2O1 (stereo not given),inactive,
